Source: PubChem BioAssay AID1159580 (chemical genetic matrix, 2015)
Hit rate of the full screen: of about 5,500 compounds, about 2,000 (36%) were called active. Not shown: some 18% with an inconclusive outcome. Rule as the data show it: active = normalized growth mostly below about 0.91 (no sharp cut-off); inconclusive = no clear call, values can overlap the other calls; inactive = mostly above about 0.92. Some of the results follow.

Experiment: chemical genetic growth profiling, strain panel (AID 1159580);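 also: tested at 20 µM; growth read once vehicle control cultures reached saturation at 30 °C; 1 = growth at the plate median or of vehicle wells; lower values mean less growth of the strain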
Details: S. cerevisiae deletion strains, growth OD
[1] = locus YHR030C, strain SLT2, hits give low values
[2] = locus YHR079C, strain IRE1, hits give low values
[3] = locus YJL095W, strain BCK1, hits give low values
[4] = locus YJR066W, strain TOR1, hits give low values
[5] = locus YLR113W, strain HOG1, hits give low values
[6] = locus YNL183C, strain NPR1, hits give low values
[7] = locus YOR231W, strain MKK1, hits give low values
[8] = locus YPL256C, strain CLN2, hits give low values

Measured: normalized growth

NC(=O)c1ncn(C2O[C@H](CO)[C@@H](O)[C@H]2O)c1N (stereo partly specified)
inactive: locus YAL021C, strain ccr4, hits give low values 1.04 | locus YAL026C, strain drs2, hits give low values 1.03 | locus YAL030W, strain snc1, hits give low values 1.03 | locus YBL061C, strain skt5, hits give low values 1.04 | locus YBR009C, strain hhf1, hits give low values 1.07 | locus YBR023C, strain chs3, hits give low values 1.02 | locus YBR171W, strain sec66, hits give low values 1.05 | locus YBR231C, strain swc5, hits give low values 1.04 | locus YBR279W, strain paf1, hits give low values 1.02 | locus YCL011C, strain gbp2, hits give low values 1.04 | locus YCL016C, strain dcc1, hits give low values 1.03 | locus YCL061C, strain MRC1, hits give low values 1.04 | locus YCL069W, strain vba3, hits give low values 1.03 | locus YCR088W, strain abp1, hits give low values 1.03 | locus YDL005C, strain med2, hits give low values 1.04 | locus YDL040C, strain nat1, hits give low values 1.03 | locus YDR001C, strain nth1, hits give low values 1.03 | locus YDR069C, strain doa4, hits give low values 1.03 | locus YDR137W, strain rgp1, hits give low values 1.04 | locus YDR159W, strain sac3, hits give low values 1.05 | locus YDR195W, strain ref2 1.02 | locus YDR297W, strain sur2, hits give low values 1.03 | locus YDR334W, strain swr1, hits give low values 1.04 | locus YDR335W, strain msn5, hits give low values 1.03 | locus YDR392W, strain spt3, hits give low values 1 | locus YEL003W, strain gim4, hits give low values 1.03 | locus YEL037C, strain rad23, hits give low values 1.03 | locus YEL061C, strain CIN8 (second series), hits give low values 1.03 | locus YER015W, strain faa2, hits give low values 1.04 | locus YER016W, strain bim1, hits give low values 1.03 | locus YER111C, strain swi4, hits give low values 1.04 | locus YER155C, strain BEM2 (second series), hits give low values 1.06 | locus YFR010W, strain ubp6, hits give low values 1.04 | locus YGL167C, strain pmr1, hits give low values 1.04 | locus YGL173C, strain kem1, hits give low values 1.04 | locus YGL227W, strain vid30, hits give low values 1.04 | locus YGL240W, strain doc1, hits give low values 1.06 | locus YGL253W, strain hxk2, hits give low values 1.04 | locus YHR013C, strain ard1, hits give low values 1.03 | locus YHR027C, strain rpn1, hits give low values 1.03 | [1] 0.991 | [2] 1.01 | locus YHR142W, strain chs7, hits give low values 1.02 | locus YJL092W, strain hpr5, hits give low values 1.02 | locus YJL095W, strain BCK1 (second series), hits give low values 1.03 | [3] 1.01 | locus YJL115W, strain asf1, hits give low values 1.03 | locus YJL129C, strain trk1, hits give low values 1.04 | locus YJL154C, strain vps35, hits give low values 1.02 | locus YJL164C, strain tpk1, hits give low values 1.02 | locus YJL166W, strain qcr8, hits give low values 1.05 | locus YJL187C, strain SWE1, hits give low values 1.03 | [4] 0.949 | locus YKL160W, strain elf1, hits give low values 1.02 | locus YKR026C, strain gcn3, hits give low values 1.03 | locus YKR091W, strain srl3, hits give low values 1.03 | locus YLL001W, strain dnm1, hits give low values 1.04 | locus YLL026W, hits give low values 1.03 | locus YLL041C, strain sdh2, hits give low values 1.04 | locus YLR027C, strain aat2, hits give low values 1.03 | [5] 0.993 | locus YLR221C, strain rsa3, hits give low values 1.03 | locus YLR258W, strain gsy2, hits give low values 1.04 | locus YLR262C, strain YPT6 (second series), hits give low values 1.05 | locus YLR320W, strain mms22, hits give low values 1.05 | locus YLR342W, strain FKS1, hits give low values 1.05 | locus YLR357W, strain rsc2, hits give low values 1.08 | locus YLR370C, strain arc18, hits give low values 1.05 | locus YLR384C, strain iki3, hits give low values 1.04 | locus YML120C, strain ndi1, hits give low values 1.01 | locus YMR058W, strain fet3, hits give low values 1.03 | locus YMR125W, strain sto1, hits give low values 1.04 | locus YMR129W, hits give low values 1.03 | locus YMR205C, strain PFK2, hits give low values 1.07 | locus YMR231W, strain pep5, hits give low values 1.03 | locus YNL071W, strain lat1, hits give low values 1.04 | [6] 0.965 | locus YNL209W, strain ssb2, hits give low values 1.04 | locus YNL248C, strain rpa49, hits give low values 1.03 | locus YNL322C, strain KRE1 (second series), hits give low values 1.03 | locus YNR049C, strain mso1, hits give low values 1.04 | locus YOR001W, strain rrp6, hits give low values 1.02 | locus YOR070C, strain gyp1, hits give low values 1.03 | locus YOR080W, strain dia2, hits give low values 1.05 | locus YOR083W, strain WHI5, hits give low values 1.02 | locus YOR106W, strain vam3, hits give low values 1.03 | [7] 1.01 | locus YOR265W, strain rbl2, hits give low values 1.04 | locus YOR270C, strain vph1, hits give low values 1.05 | locus YOR290C, strain snf2, hits give low values 0.974 | locus YPL051W, strain arl3, hits give low values 1.01 | locus YPL078C, strain atp4, hits give low values 1.03 | locus YPL106C, strain sse1, hits give low values 1.08 | locus YPL240C, strain hsp82, hits give low values 1.03 | [8] 0.982

C/C(=N/Nc1ccccc1)c1cc(Cl)cc(Cl)c1O
active: [1] 0.308 | [5] 0.792 | locus YLR133W, strain CKI1, hits give low values 0.731 | locus YNL020C, strain ARK1, hits give low values 0.647 | locus YNL307C, strain MCK1 (second series), hits give low values 0.632 | [8] 0.774
inactive: locus YAR019C, strain CDC15, hits give low values 0.964 | locus YBL105C, strain PKC1, hits give low values 0.977 | locus YBR135W, strain CKS1, hits give low values 0.954 | locus YBR136W, strain MEC1, hits give low values 0.954 | locus YBR160W, strain CDC28, hits give low values 0.958 | locus YDL017W, strain CDC7, hits give low values 0.964 | locus YDL028C, strain MPS1, hits give low values 0.967 | locus YDL101C, strain DUN1, hits give low values 0.969 | locus YDL108W, strain KIN28, hits give low values 0.954 | locus YDL132W, strain cdc53, hits give low values 0.956 | locus YDL214C, strain PRR2, hits give low values 0.785 | locus YDR052C, strain DBF4, hits give low values 0.968 | locus YDR054C, strain cdc34, hits give low values 0.966 | locus YDR226W, strain ADK1, hits give low values 0.954 | locus YDR477W, strain SNF1, hits give low values 0.734 | locus YER123W, strain YCK3, hits give low values 0.734 | locus YER133W, strain GLC7, hits give low values 0.825 | locus YFL009W, strain cdc4, hits give low values 0.964 | locus YFL029C, strain CAK1, hits give low values 0.955 | locus YFR003C, strain YPI1, hits give low values 0.962 | locus YFR019W, strain FAB1, hits give low values 0.834 | locus YFR028C, strain CDC14, hits give low values 0.93 | locus YGR040W, strain KSS1, hits give low values 0.746 | locus YGR052W, strain FMP48, hits give low values 0.804 | locus YGR092W, strain DBF2, hits give low values 0.658 | [2] 0.748 | locus YHR082C, strain KSP1, hits give low values 0.731 | locus YHR205W, strain SCH9, hits give low values 0.694 | locus YIL147C, strain SLN1, hits give low values 0.968 | [3] 0.815 | locus YJL128C, strain PBS2, hits give low values 0.884 | locus YJL157C, strain FAR1, hits give low values 0.79 | locus YJR016C, strain ILV3, hits give low values 0.954 | locus YJR066W, strain TOR1 (second series), hits give low values 0.829 | [4] 0.66 | locus YKL048C, strain ELM1, hits give low values 0.87 | locus YKL067W, strain YNK1, hits give low values 0.851 | locus YKL101W, strain HSL1, hits give low values 0.798 | locus YKL193C, strain SDS22, hits give low values 0.948 | locus YKL203C, strain TOR2, hits give low values 0.745 | locus YLR403W, strain SFP1, hits give low values 0.681 | locus YML070W, strain DAK1, hits give low values 0.81 | locus YMR001C, strain CDC5, hits give low values 0.954 | locus YMR205C, strain PFK2 (second series), hits give low values 0.862 | locus YMR277W, strain FCP1, hits give low values 0.95 | locus YNL006W, strain LST8, hits give low values 0.966 | locus YNL161W, strain CBK1, hits give low values 0.964 | [6] 0.872 | locus YNL207W, strain RIO2, hits give low values 0.958 | locus YNL222W, strain SSU72, hits give low values 0.961 | locus YOL078W, strain AVO1, hits give low values 0.961 | locus YOL136C, strain PFK27, hits give low values 0.764 | locus YOR061W, strain CKA2, hits give low values 0.784 | locus YOR119C, strain RIO1, hits give low values 0.732 | [7] 0.855 | locus YOR329C, strain SCD5, hits give low values 0.974 | locus YPL031C, strain PHO85, hits give low values 0.742 | locus YPL153C, strain RAD53, hits give low values 0.78 | locus YPL204W, strain HRR25, hits give low values 0.737 | locus YPL209C, strain IPL1, hits give low values 0.965 | locus YPR025C, strain CCL1, hits give low values 0.963 | locus YPR106W, strain ISR1, hits give low values 0.942 | locus YPR111W, strain DBF20, hits give low values 0.938 | strain NNK1, hits give low values 0.951 | strain TSCII, hits give low values 0.967
